# Sampled rows, rich in hits. Any-hit rate of the full collection: about 28%.
# DAT uptake mod: modulates human dopamine transporter uptake under cocaine. Q01959. LLC-PK1 hDAT cells, [14C]-dopamine uptake with cocaine IC80; actives deviate in either direction. B-score at 10 µM. 110,000 tested, 1.3% active;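 active means Z score or B-score, a plate-position-corrected score, falls beyond the plate's 99.7% confidence bounds, in either direction; inactive means both scores lie inside the 99.7% bounds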;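 further: scored against the spread of the other compound wells on the same plate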
# Target sequence (Q01959 whole entry, looked up): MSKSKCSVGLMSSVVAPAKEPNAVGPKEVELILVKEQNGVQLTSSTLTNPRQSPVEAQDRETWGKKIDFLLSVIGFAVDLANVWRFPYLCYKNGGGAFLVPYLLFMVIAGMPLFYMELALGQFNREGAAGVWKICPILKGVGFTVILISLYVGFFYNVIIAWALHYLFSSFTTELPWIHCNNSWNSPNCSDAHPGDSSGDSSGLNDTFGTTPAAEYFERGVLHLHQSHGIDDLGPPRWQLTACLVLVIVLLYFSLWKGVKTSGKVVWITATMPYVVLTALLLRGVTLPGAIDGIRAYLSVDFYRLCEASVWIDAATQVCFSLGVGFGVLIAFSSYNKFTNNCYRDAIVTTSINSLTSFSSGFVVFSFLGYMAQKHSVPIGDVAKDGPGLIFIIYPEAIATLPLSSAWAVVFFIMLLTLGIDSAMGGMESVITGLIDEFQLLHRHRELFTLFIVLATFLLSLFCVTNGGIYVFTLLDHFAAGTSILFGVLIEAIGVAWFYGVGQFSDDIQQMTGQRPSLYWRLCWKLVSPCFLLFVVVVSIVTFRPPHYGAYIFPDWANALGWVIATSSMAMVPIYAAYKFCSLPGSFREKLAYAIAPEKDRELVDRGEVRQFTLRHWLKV
# D1 mod: allosterically modulates the human D1 dopamine receptor; HEK293 D1, CRE-luciferase, dopamine EC30 potentiation; actives deviate in either direction; 58,000 tested, 5.9% active; AID 641; B-score at 10 µM;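 active means luminescence count or its row- and column-corrected plate score outside the 99.7% band of the plate's sample wells, on either side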
# CYP2C19 activ: activators of human cytochrome P450 2C19; recombinant CYP2C19, luciferin-H EGE luminescence; stronger effect = higher value; 0 = fully inhibited enzyme, 1 = untreated enzyme; activation factor at 5 µM; 96,000 tested, under 10 active; AID 1025;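 active means activation factor of at least 2 at 5 µM in the primary screen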;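 further: 0 = wells with 2.5 mM tranylcypromine and 1 = vehicle-only wells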
# CYP2C9 inh: human CYP2C9 inhibition; P11712; CYP2C9 Supersomes, luciferin-H conversion, luminescence; inhibition, % at 5 µM; 96,000 tested, 20% active;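 active means blocking of liver enzyme CYP2C9 beyond about 50% at 5 µM, limit read from the data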
# CYP2C19 inhib: inhibitors of human CYP2C19 | P33261 | CYP2C19 Supersomes, luciferin-H EGE luminescence, 30 min | inhibition, % at 5 µM | 96,000 tested, 21% active;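 active means CYP2C19 inhibition above a set limit at 5 µM in the primary screen, cut at about 50% in these data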;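 further: plate controls were negative control wells for no effect and 2.5 mM tranylcypromine positive control for full effect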
# CYP2C9 act: CYP2C9 (human) activation; P11712; recombinant CYP2C9, luciferin-H conversion, luminescence; stronger effect = higher value; factor 1 = untreated enzyme, 0 = blocked; activation factor at 5 µM; 96,000 tested, 1.4% active; AID 1024;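 active means activation factor of 2 or more for CYP2C9 at a 5 µM dose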;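 further: 0 = sulfaphenazole-blocked wells and 1 = vehicle-only wells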
# Active calls of the source: *; . = not tested or not shown.
SMILES,DAT uptake mod,D1 mod,CYP2C19 activ,CYP2C9 inh,CYP2C19 inhib,CYP2C9 act
Cc1ccc(NC(=O)c2ccc(Cn3cc(Br)cn3)o2)cc1,0.86,.,.,.,.,.
COC(=O)[C@H](CCSC)NC(=O)N1CCC(C)CC1,-0.013,.,0,96*,97*,0
Cc1ccccc1OCc1nc2ccccc2c(=O)n1N,1.2,.,0.5,50*,53*,0.5
CN1CCN(C(=O)/C(=C/c2ccccc2)c2ccccc2)CC1,-0.32,.,0.7,9,34,0.9
Cn1c(SCC(=O)NC(C)(C)C)nnc1-c1cccc(NC(=O)c2ccccc2F)c1,-0.0082,.,0.9,2,5,1
CC(C)c1nnc(SCC(=O)NCc2ccc3c(c2)OCO3)n1C,-0.7,.,.,.,.,.
CC(NC(=O)Nc1nnc(C(F)(F)F)s1)(C(F)(F)F)C(F)(F)F,-0.039,-3.6,0.9,66*,6,0.3
O=C(CSc1ncc(-c2ccc(F)cc2)[nH]1)NCc1ccco1,-0.26,-0.48,0.6,18,44,0.8
COc1cccc(-c2cc(C(=O)Nc3ccc4c(c3)OCCO4)c3ccccc3n2)c1,.,.,1.2,71*,-17,0.3
CCOc1ccccc1N1CCN(Cc2cccc(OC)c2O)CC1,0.86,-3.7*,0.8,-9,16,1.1
CCCCCOC(=O)Cn1c(SCC(=O)Nc2ccccc2)nc2c1c(=O)[nH]c(=O)n2C,0.51,0.32,0.8,22,24,0.8
CCn1ncc(C2=NOC(C(=O)Nc3ccc(C)cc3)C2)c1C (stereo not drawn),0.25,.,0.7,-23,29,1.2
O=[N+]([O-])c1ccc2cn[nH]c2c1,-0.015,.,.,.,.,.
CCCn1c(SCC(=O)Nc2ccc3c(c2)OCO3)nc2c1c(=O)n(C)c(=O)n2C,-0.71,4.8*,0.7,40,26,0.6
Cc1ccc(SC(C)C(=O)NCC(C)C)cc1 (stereo not drawn),-0.2,-0.36,0.7,29,35,0.7
CCC1(C)OCC(Cn2c3ccccc3c3ccccc32)O1 (stereo not drawn),0.093,.,.,.,.,.
COc1ccc(C)cc1S(=O)(=O)N(C)CC(=O)N1CCCCCC1,-0.037,0.061,0.5,47,49,0.5
Cc1ccc(Cn2nc(C)c(NC(=O)c3cc(-c4ccc5c(c4)OCO5)on3)c2C)cc1,1.3,0.02,0.8,53*,24,0.5
O=C(Nc1cccnc1)C1CCCN(S(=O)(=O)c2cccc3nsnc23)C1 (stereo not drawn),0.052,-0.43,0.3,70*,69*,0.3
CCc1nc(C)cn1S(=O)(=O)c1cc(Br)c(C)cc1OC,-0.012,0.057,0.4,58*,61*,0.4
CSc1nc(NCc2ccco2)c2c3c(sc2n1)CN(C)CC3,0.29,-4*,.,.,.,.
COc1ccc2c(c1OC)C(=O)OC2Nc1ncc(Br)cc1Br (stereo not drawn),-0.24,.,1,1,0,1
COc1ccc(CNc2cc(C)ccc2C)c(OC)c1OC,-0.34,0.13,0.6,6,38,0.9
COc1ccc(CC(=O)NCc2ccc3c(c2)OCO3)cc1,-0.33,.,0,69*,97*,0.3
O=C(Nc1ccccc1N1CCOCC1)c1ccc(Br)o1,-0.62,0.68,0.7,22,26,0.8
SMILES,DAT uptake mod,D1 mod,CYP2C19 activ,CYP2C9 inh,CYP2C19 inhib,CYP2C9 act
O=S(=O)(NCCC1=CCCCC1)c1cccc2nsnc12,0.63,-1.2,.,.,.,.
O=[N+]([O-])c1cc(/C=N/O)ccc1Sc1ccccc1,0.19,.,0.9,67*,11,0.3
CCN(CC)c1ccc(Nc2nc(N3CCOCC3)c3ccccc3n2)cc1,-0.021,.,0.5,55*,54*,0.4
CCOC(=O)NC(NCC(O)c1ccccc1)(C(F)(F)F)C(F)(F)F (stereo not drawn),-0.017,-0.021,0.3,31,65*,0.7
Cn1c(=O)c(=O)n(C)c2cc(S(=O)(=O)N3CCN(Cc4ccccc4)CC3)ccc21,.,0.052,1,51*,-2,0.5
CSc1nc2ccccc2n1CC(=O)Nc1ccccc1,-0.65,-1.5,0.1,79*,93*,0.2
COC(=O)C(NC(C)=O)(Nc1ccccn1)C(F)(F)F (stereo not drawn),-0.43,-0.71,0.9,50*,12,0.5
c1c2c(cc3sc(N4CCCCC4)nc13)OCO2,.,-1.4,0.2,18,84*,0.8
O=C(CSC1=NCCS1)N1CCOCC1,-0.35,.,0.9,30,8,0.7
CCOC(=O)C1=C(N)OC2=C(C(=O)CCC2)C1c1ccccc1OCC (stereo not drawn),-0.49,0.032,0.2,49,80*,0.5
COc1ccc(NC(=O)CCC(=O)Nc2nnc(C(F)(F)F)s2)c(OC)c1,-0.44,.,0.6,65*,36,0.3
O=C1CSC(=Nc2cc(Cl)ccc2Cl)N1,-1.9,0.035,0.9,72*,13,0.3
COc1ccc(Cc2nnc(NC(=O)c3ccco3)s2)cc1OC,0.081,3.9,1,19,4,0.8
C=CCn1c(NC(C)c2cc(Cl)ccc2O)nc2ccccc21 (stereo not drawn),.,-0.73,0.3,46,68*,0.5
Cc1ccc(S(=O)(=O)N(CC(=O)N/N=C/c2cccc3c2OCCO3)c2ccccc2F)cc1,0.2,.,0.2,94*,82*,0.1
CCOC(=O)c1c(C)n(C)c2ccc(OC(C)=O)cc12,-0.037,.,.,.,.,.
O=CN(/C=C1\Sc2ccccc2C1=O)Cc1ccccc1,0.026,.,1,56*,-2,0.4
CC(C)(C)n1nnnc1C(c1ccccn1)N(Cc1ccccc1)Cc1ccc(Cl)cc1 (stereo not drawn),-0.36,.,0.9,32,6,0.7
CC1CN(C2CCN(S(=O)(=O)c3ccc4ccccc4c3)CC2)CC(C)O1 (stereo not drawn),-0.43,-0.085,0.9,-61,11,1.6
N#CCC(=O)NCCCOC(=O)Nc1ccc(Cl)c(Cl)c1,0.26,-0.49,1.1,2,-6,1
O=C(NC1CCN(Cc2nnnn2CCc2ccccc2)CC1)c1ccccc1F,-1.4,0.37,1.1,16,-6,0.8
Cc1ccc2c(c1Br)/C(=N/N1C(=O)c3ccccc3C1=O)C(=O)N2,.,.,0.7,51*,30,0.5
COc1ccc(S(=O)(=O)n2nc(OC(=O)c3ccccc3)cc2N)cc1,-0.43,0.29,1.1,-2,-13,1
CCOC(=O)N1CCC(NC(=O)CS(=O)(=O)Cc2nc(-c3ccc(C)cc3)oc2C)CC1,-0.055,-0.2,0.9,18,8,0.8
CCOc1ccc(-n2c(COc3ccccc3)nnc2SCC(N)=O)cc1,0.79,0.095,0.2,37,76*,0.6
COc1cc(NC(=O)CCn2c(=O)[nH]c3ccsc3c2=O)cc(OC)c1,1.2,0.75,.,.,.,.

# Source: PubChem (several laboratories)
